From PubChem BioAssay AID485364 (National Center for Advancing Translational Sciences (NCATS), 2010)
About 11,000 (3.1%) of roughly 360,000 compounds were called active. About 4% were inconclusive and are not listed. Calls follow the shape of the dose curve; as a rule, active = well fitted inhibition curve with a large enough effect; inconclusive = small, poorly fitted or top-dose-only effect; inactive = no such curve, though single readings can be large or run the other way. The list comes from a sample in which actives are over-represented; it also holds similar structures and randomly drawn compounds. Entries that show only a call come without a potency.

The compounds below were run against Schistosoma mansoni thioredoxin glutathione reductase (TGR) (UniProt Q962Y6) (assay: qHTS Assay for the Inhibitors of Schistosoma Mansoni Peroxiredoxins). Settings: purified TGR, DTNB reduction, TNB absorbance 405 nm; series mostly up to 114 µM.
Outline: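 Kinetic colorimetric format: TGR-catalysed, NADPH-driven DTNB reduction monitored via TNB absorbance. Enzyme dispensed at 20 nM; compound exposure 15 min at room temperature before reaction start.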
Also: nearly all actives have a fitted effect of over 60% in size.
Potency is read from the fitted curve at half-maximal effect.

SMILES	Potency
O=C(CCc1nnc(Cc2ccc3c(c2)OCO3)o1)NCCc1ccccc1Cl	31.6 µM (active)
CCCCn1c(SCC(=O)N2CCC(C(=O)OCC)CC2)nc2cc(S(N)(=O)=O)ccc21	inactive
CN1CCN(C2(CNC(=O)COc3ccc(C(C)(C)C)cc3)CCCCC2)CC1	inactive
COc1ccc(NC(=O)Cn2c(=O)n(Cc3ccc(C(=O)NCc4ccccc4Cl)cc3)c(=O)c3ccccc32)cc1	inactive
Cc1cc(C)nc(NS(=O)(=O)c2ccc(NC(=O)c3cc(=O)c4ccc(C)c(C)c4o3)cc2)n1	inactive
CCC(C)c1ccc(O)c(/C=N/O)c1 (stereo not given)	inactive
Cc1nnc(SCC(N)=O)n1CC1CCCO1 (stereo not given)	inactive
COC(=O)c1ccc(-c2c(-c3ccccc3)ncc3cc(OC)c(OC)cc23)cc1	14.1 µM (active)
CCCC(=O)Nc1ccc(NC(=O)c2sc3ccccc3c2Cl)cc1	inactive
COc1ccccc1CNCc1ccc(C(=O)O)s1	inactive
COCCN1C(=O)C(=O)/C(=C(/O)c2ccc(S(=O)(=O)N3CCOCC3)cc2)C1c1ccc(O)c(OC)c1 (stereo not given)	inactive
CCN(CC)c1ccc(C(=O)NNC(=O)CCc2nc3ccccc3c(=O)[nH]2)cc1	inactive
CCn1c(O)c(N=NC(=O)c2cccc(S(=O)(=O)N3CCCCC3)c2)c2ccccc21	inactive
O=S(=O)(c1ccc(Cl)cc1)c1nnn2c1nc(NC1CCCC1)c1sccc12	inactive
CC(C)(C)c1cc(CN2CCN(CCC#N)CC2)cc(C(C)(C)C)c1O	2.24 µM (active)
Cc1ccc(Cn2c(C)c3cnn(CC(=O)NCc4ccccc4)c(=O)c3c2C)cc1	inactive
O=[N+]([O-])c1ccc(N=Cc2c(O)ccc3ccccc23)cc1	22.4 µM (active)
O=C(NC(=S)Nc1cccc(-c2ccc(CO)o2)c1)c1cccs1	20 µM (active)
CCCNC(=O)C1CCN(c2nc3ccc(C)cc3[nH]2)CC1	inactive
CCc1ccccc1NC(=O)CSc1nnc(-c2ccccc2)c(-c2ccccc2)n1	inactive
O=C(COc1ccccc1F)OCc1cc(=O)n2nc(C3CCCCC3)sc2n1	inactive
CCCOc1ccc(CN(CCO)CCO)cc1C(=O)OC	inactive
c1ccc(-n2nnnc2N2CCOCC2)cc1	inactive
O=C(NN1C(=O)C2C3C=CC(O3)C2C1=O)c1ccccc1 (stereo not given)	20 µM (active)
Cc1cc(C)c2c(=O)[nH]c(SCC(=O)Nc3ccc(Br)cc3)nc2n1	inactive
NC(=O)c1c(Nc2nc3c(F)cccc3s2)sc2c1CCCC2	39.8 µM (active)
Cc1ccccc1C(=O)Nc1nnc(S(=O)(=O)N(C)c2ccc(Cl)cc2)s1	inactive
CN(C(=O)CSc1nc2ccc(NC(=O)COc3ccccc3)cc2s1)c1ccccc1	inactive
COc1cc(C2C3C(=O)N(c4ccccc4)C(=O)C3ON2c2ccccc2)ccc1O (stereo not given)	inactive
COc1ccc(Cn2ccn(Cc3cccc(OC)c3)c(=O)c2=O)cc1	inactive
